Laboratory results published in PubChem BioAssay.
Values without a mark were called inactive. Calls of active or inactive are those of the source. Unless noted, no stated cut-off is given here; in the data, active means inhibition above about 33%; inactive means the rest.

Assays:
[1] = target: Nuclear receptor coactivator 3 (Homo sapiens) (UniProt Q9Y6Q9); experiment: SRC3 coactivator transcriptional activity inhibitors, confirmation, cell-based, luminescence, quadruplicate (AID 588792;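 active means mean inhibition over 43.08%, the solvent-only control mean plus 3 SD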;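 further: 0% = DMSO treated cells and 100% = gossypol at 36 µM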); settings: HEK293 GAL4-SRC3 luciferase reporter, at 3.6 µM, hits give high values
Chain of Nuclear receptor coactivator 3 (Homo sapiens) (Q9Y6Q9 whole entry, looked up, the tested form may be a part): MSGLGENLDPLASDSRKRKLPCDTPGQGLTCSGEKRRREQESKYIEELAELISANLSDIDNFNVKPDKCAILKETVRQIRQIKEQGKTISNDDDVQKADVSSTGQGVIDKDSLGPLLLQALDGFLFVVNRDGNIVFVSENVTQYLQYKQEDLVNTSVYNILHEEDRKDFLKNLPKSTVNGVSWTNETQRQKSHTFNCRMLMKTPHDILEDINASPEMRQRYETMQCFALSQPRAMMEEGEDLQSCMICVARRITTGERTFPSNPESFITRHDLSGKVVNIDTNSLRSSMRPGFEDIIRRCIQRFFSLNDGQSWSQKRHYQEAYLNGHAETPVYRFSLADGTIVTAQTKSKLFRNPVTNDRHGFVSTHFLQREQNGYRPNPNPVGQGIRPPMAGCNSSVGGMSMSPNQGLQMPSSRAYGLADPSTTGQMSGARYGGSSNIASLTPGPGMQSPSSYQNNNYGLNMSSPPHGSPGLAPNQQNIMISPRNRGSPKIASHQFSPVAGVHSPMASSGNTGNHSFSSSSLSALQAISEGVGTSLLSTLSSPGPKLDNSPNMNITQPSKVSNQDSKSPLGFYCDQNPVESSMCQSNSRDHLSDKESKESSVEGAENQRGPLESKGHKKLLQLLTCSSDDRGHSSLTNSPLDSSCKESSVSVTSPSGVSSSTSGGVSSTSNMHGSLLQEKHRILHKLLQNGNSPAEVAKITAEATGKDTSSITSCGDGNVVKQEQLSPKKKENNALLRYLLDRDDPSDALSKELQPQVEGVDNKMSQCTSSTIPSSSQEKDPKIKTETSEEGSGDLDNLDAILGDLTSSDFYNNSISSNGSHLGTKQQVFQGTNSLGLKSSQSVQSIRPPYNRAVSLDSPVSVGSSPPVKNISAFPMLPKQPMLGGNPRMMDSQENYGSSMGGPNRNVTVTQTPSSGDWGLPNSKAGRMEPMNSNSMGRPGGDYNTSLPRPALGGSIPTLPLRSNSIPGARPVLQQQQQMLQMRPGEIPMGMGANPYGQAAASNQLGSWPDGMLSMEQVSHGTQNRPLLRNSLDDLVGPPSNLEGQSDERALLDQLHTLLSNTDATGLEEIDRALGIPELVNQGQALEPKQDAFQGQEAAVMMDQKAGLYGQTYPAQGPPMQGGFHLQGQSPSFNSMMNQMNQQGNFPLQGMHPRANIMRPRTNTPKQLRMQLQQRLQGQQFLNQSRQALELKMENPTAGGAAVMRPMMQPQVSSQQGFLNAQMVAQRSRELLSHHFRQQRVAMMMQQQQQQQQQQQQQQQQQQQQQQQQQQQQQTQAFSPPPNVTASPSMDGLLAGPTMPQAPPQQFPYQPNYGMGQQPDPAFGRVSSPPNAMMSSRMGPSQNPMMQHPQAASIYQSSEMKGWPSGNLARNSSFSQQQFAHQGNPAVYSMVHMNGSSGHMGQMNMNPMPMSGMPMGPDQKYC

[2] = system: transactivating tegument protein VP16 (Human herpesvirus 1), Gal4-VP16 luciferase reporter; experiment: VP16 transactivation inhibitors, counter-screen for SRC3 inhibitor project, cell-based, luminescence, high throughput (AID 588794; in the data active means inhibition above about 30%); settings: mammalian cells, VP16-driven luciferase reporter luminescence; at 3.6 µM; hits give high values
[3] = target: Nuclear receptor coactivator 1 (Homo sapiens) (UniProt Q15788); experiment: SRC1 coactivator transcriptional activity inhibitors, confirmation, cell-based, luminescence, quadruplicate (AID 588820;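 active means mean inhibition above 46.68%, the untreated control wells mean plus 3 SD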;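 further: 0% = DMSO wells and 100% = gossypol 36 µM treated wells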); settings: HEK293 GAL4-SRC1 luciferase reporter, at 3.6 µM, hits give high values
Chain of Nuclear receptor coactivator 1 (Homo sapiens) (Q15788 whole entry, looked up, the tested form may be a part): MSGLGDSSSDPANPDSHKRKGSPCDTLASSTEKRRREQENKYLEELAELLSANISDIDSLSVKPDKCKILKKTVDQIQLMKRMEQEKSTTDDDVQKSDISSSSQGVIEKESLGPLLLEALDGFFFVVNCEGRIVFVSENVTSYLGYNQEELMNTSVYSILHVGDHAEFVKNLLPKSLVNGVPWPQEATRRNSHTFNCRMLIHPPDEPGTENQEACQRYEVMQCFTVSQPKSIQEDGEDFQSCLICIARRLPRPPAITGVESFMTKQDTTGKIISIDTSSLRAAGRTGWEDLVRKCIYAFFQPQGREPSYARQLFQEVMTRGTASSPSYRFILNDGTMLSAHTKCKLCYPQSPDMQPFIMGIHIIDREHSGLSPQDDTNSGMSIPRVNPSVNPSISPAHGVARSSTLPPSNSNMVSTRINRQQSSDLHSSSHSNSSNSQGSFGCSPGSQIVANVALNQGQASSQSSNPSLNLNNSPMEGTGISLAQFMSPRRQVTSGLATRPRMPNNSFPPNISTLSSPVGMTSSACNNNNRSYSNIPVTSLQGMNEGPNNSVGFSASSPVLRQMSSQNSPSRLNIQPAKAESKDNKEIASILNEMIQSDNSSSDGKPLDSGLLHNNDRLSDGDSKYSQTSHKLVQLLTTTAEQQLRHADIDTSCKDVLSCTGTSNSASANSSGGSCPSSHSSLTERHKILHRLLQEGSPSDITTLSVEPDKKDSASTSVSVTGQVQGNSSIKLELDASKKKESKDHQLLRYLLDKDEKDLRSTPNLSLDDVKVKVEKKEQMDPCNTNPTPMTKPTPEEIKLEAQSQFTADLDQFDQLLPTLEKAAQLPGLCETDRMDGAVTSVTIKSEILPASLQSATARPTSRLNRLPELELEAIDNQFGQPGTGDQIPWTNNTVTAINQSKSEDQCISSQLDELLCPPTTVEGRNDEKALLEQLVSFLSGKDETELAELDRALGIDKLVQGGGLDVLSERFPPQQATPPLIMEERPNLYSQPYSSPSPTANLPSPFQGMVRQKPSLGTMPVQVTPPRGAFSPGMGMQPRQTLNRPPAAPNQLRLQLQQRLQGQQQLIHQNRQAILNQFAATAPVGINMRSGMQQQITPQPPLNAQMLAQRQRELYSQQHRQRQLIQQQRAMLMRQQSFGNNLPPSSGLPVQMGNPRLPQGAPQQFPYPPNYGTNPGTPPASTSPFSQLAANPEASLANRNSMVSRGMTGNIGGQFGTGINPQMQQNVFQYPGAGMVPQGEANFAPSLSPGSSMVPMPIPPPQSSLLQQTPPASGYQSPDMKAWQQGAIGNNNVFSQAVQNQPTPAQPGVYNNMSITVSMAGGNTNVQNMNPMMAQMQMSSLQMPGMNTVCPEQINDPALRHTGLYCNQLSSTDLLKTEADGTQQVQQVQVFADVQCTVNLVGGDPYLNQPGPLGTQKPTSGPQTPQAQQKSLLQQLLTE

[4] = VP16 transactivation inhibitors, counter-screen for SRC1 inhibitor project, cell-based, luminescence, high throughput (AID 588824; in the data active means inhibition above about 25%); settings: cell-based VP16 transactivation luciferase luminescence; at 3.6 µM; hits give high values
[5] = StAR promoter reporter inhibitors, counter-screen for LRH-1 inverse agonist project, cell-based, luminescence, high throughput (AID 651611; in the data active means inhibition above about 28%); settings: StAR promoter luciferase reporter counterscreen, at 3.6 µM, hits give high values
[6] = target: Nuclear receptor subfamily 5 group A member 2 (Homo sapiens) (UniProt O00482); experiment: LRH-1 (NR5A2) inverse agonists, retest, confirmation, cell-based, luminescence (AID 651613; in the data active means inhibition above about 42%;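 further: HEK293T cells co-transfected with LRH-1 and StAR promoter luciferase reporter; 0% = vehicle wells and 100% = parental cells lacking receptor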); settings: cell-based LRH-1 luciferase reporter, inverse agonism; at 3.6 µM; hits give high values
Chain of Nuclear receptor subfamily 5 group A member 2 (Homo sapiens) (O00482 whole entry, looked up): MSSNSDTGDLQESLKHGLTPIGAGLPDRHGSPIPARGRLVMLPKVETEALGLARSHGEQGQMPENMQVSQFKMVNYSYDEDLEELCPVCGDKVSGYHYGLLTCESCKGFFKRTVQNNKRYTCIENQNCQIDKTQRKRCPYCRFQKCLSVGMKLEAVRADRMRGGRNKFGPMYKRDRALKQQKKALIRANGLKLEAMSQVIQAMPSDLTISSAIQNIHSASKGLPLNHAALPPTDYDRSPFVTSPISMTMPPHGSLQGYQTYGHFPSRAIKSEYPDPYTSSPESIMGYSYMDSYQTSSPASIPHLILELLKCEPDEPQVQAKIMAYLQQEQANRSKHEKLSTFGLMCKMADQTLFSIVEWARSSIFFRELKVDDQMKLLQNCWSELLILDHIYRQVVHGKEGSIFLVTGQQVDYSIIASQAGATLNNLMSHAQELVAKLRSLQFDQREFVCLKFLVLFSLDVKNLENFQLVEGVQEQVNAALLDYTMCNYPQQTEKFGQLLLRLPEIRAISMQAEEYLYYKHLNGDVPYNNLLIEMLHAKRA

[7] = target: Steroidogenic factor 1 (Homo sapiens) (UniProt Q13285); experiment: SF1 (NR5A1) inverse agonists, counter-screen for LRH-1 inverse agonist project, cell-based, luminescence, high throughput (AID 651614; in the data active means inhibition above about 44%;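 further: cells cotransfected with StAR promoter reporter and SF1 expression vector; 0% = vehicle on cells with receptor and 100% = vehicle on cells lacking receptor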); settings: cell-based SF1 luciferase reporter, at 3.6 µM, hits give high values
Chain of Steroidogenic factor 1 (Homo sapiens) (Q13285 whole entry, looked up, the tested form may be a part): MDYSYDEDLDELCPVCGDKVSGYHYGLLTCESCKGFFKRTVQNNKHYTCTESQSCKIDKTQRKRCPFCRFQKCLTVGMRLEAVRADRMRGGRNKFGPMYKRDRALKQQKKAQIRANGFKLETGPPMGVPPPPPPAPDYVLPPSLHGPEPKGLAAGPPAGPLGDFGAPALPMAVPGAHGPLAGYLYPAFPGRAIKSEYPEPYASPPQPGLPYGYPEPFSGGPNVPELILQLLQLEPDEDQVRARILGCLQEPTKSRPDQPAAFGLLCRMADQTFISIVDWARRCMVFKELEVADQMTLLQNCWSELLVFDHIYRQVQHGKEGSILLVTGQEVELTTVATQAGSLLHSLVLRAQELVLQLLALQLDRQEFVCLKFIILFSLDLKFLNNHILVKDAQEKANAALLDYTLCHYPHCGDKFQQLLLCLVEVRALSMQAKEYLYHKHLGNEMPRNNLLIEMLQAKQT

[8] = VP16 transactivation reporter inhibitors, counter-screen for LRH-1 inverse agonist project, cell-based, luminescence, high throughput (AID 651615); settings: Gal4-VP16 luciferase reporter cells, at 3.6 µM, hits give high values

CN(C)CCOc1ccc2c(c1)C(=O)C(=Cc1ncc([N+](=O)[O-])n1C)C2
inhibition [1]: 54.2% (active) | inhibition [2]: 35.2% (active) | inhibition [3]: 43% | inhibition [4]: 27% (active) | inhibition [5]: 68.6% (active) | inhibition [6]: 88.4% (active) | inhibition [7]: 73.7% (active) | inhibition [8]: 51.6% (active)

Cc1nn(C(C)(C)C)c(C)c1/C=N/OC(=O)Nc1ccc(Cl)cc1
inhibition [1]: 94% (active) | inhibition [2]: 91.8% (active) | inhibition [3]: 87.3% (active) | inhibition [4]: 87.8% (active) | inhibition [5]: 92.3% (active) | inhibition [6]: 95.5% (active) | inhibition [7]: 93.6% (active) | inhibition [8]: 88.7% (active)

Brc1ccc2c(c1)CN1CCCC1=N2
inhibition [1]: 15.1% | inhibition [2]: 31.6% (active) | inhibition [3]: 9.34% | inhibition [4]: 28% (active) | inhibition [5]: 30.9% (active) | inhibition [6]: 42.2% (active) | inhibition [7]: 30.6% | inhibition [8]: 42.4% (active)

CC(=NNC(=S)Nc1ccccc1)c1ccccn1
inhibition [1]: 41% | inhibition [2]: 70.5% (active) | inhibition [3]: -15.4% | inhibition [4]: 67.8% (active) | inhibition [5]: 78.3% (active) | inhibition [6]: 101% (active) | inhibition [7]: 90% (active) | inhibition [8]: 85.6% (active)

CCOc1ccc(-n2c(-c3ccc(OC)cc3)c[n+]3c2CCCCC3)cc1
inhibition [1]: 46.6% (active) | inhibition [2]: 67.5% (active) | inhibition [3]: 36.2% | inhibition [4]: 63.9% (active) | inhibition [5]: 52.9% (active) | inhibition [6]: 109% (active) | inhibition [7]: 83.9% (active) | inhibition [8]: 90.3% (active)

COc1ccc(NC(=O)c2cc(-c3cc(C)cc(F)c3)n[nH]2)cc1OC
inhibition [1]: 23.5% | inhibition [2]: 44.4% (active) | inhibition [3]: 15.5% | inhibition [4]: 33.5% (active) | inhibition [5]: 39.5% (active) | inhibition [6]: 55.6% (active) | inhibition [7]: 59.6% (active) | inhibition [8]: 61.5% (active)

N=c1c2c(n(Cc3ccc(Cl)cc3)c3c1CCC3)CCC2
inhibition [1]: 55.8% (active) | inhibition [2]: 68.7% (active) | inhibition [3]: 47.1% (active) | inhibition [4]: 61.9% (active) | inhibition [5]: 58.6% (active) | inhibition [6]: 105% (active) | inhibition [7]: 85.1% (active) | inhibition [8]: 78.3% (active)

O=C(CSc1nc2sc3c(c2c(=O)n1-c1ccccc1)CCCC3)NCc1ccco1
inhibition [1]: 7.86% | inhibition [2]: -11.9% | inhibition [3]: 4.53% | inhibition [4]: -16.3% | inhibition [5]: 8.53% | inhibition [6]: 15.3% | inhibition [7]: 10.7% | inhibition [8]: 3.41%

CCCCCCCn1c2c(c(=N)c3c1CCC3)CCCC2
inhibition [1]: 70.2% (active) | inhibition [2]: 81.8% (active) | inhibition [3]: 56.2% (active) | inhibition [4]: 83.4% (active) | inhibition [5]: 79.3% (active) | inhibition [6]: 110% (active) | inhibition [7]: 95.8% (active) | inhibition [8]: 98.2% (active)

CC(=NNC(=S)N1CCN(C2CCCCCC2)CC1)c1ccccn1
inhibition [1]: 50% (active) | inhibition [2]: 83.7% (active) | inhibition [3]: 66.2% (active) | inhibition [4]: 71% (active) | inhibition [5]: 81.8% (active) | inhibition [6]: 98.5% (active) | inhibition [7]: 85.4% (active) | inhibition [8]: 65.2% (active)

C#CC[N+](C)(C)CCCCCCCCCCCC
inhibition [1]: 29.2% | inhibition [2]: 45.9% (active) | inhibition [3]: 33.4% | inhibition [4]: 36.6% (active) | inhibition [5]: 29.7% (active) | inhibition [6]: 64.7% (active) | inhibition [7]: 65.8% (active) | inhibition [8]: 59.8% (active)

Cc1ccc(-n2c(-c3ccc(Br)cc3)c[n+]3c2CCc2ccc4cccnc4c2-3)cc1
inhibition [1]: 89.4% (active) | inhibition [2]: 86.1% (active) | inhibition [3]: 74.8% (active) | inhibition [4]: 87.5% (active) | inhibition [5]: 83.8% (active) | inhibition [6]: 111% (active) | inhibition [7]: 95.8% (active) | inhibition [8]: 96.3% (active)

C=CCn1c(C)cc(C(=O)CN2C(=O)c3ccccc3S2(=O)=O)c1C
inhibition [1]: 89.7% (active) | inhibition [2]: 74.1% (active) | inhibition [3]: 77.3% (active) | inhibition [4]: 72.7% (active) | inhibition [5]: 89% (active) | inhibition [6]: 91.1% (active) | inhibition [7]: 90.7% (active) | inhibition [8]: 83.8% (active)

CC(=O)c1c(C)[nH]c(C(=O)OCC(=O)Nc2cccc(S(=O)(=O)N3CCCC3)c2)c1C
inhibition [1]: 20.7% | inhibition [2]: 43.6% (active) | inhibition [3]: 5.87% | inhibition [4]: 38.3% (active) | inhibition [5]: 26.2% | inhibition [6]: 49.3% (active) | inhibition [7]: 48.9% (active) | inhibition [8]: 51.7% (active)

Cc1ccc2nc(NC(=O)CSCC(=O)OCC(=O)c3ccccc3)sc2c1
inhibition [1]: 46.5% (active) | inhibition [2]: 39% (active) | inhibition [3]: 7.46% | inhibition [4]: 30.5% (active) | inhibition [5]: 19.2% | inhibition [6]: 52.4% (active) | inhibition [7]: 39.6% | inhibition [8]: 32.6% (active)

CN(C)c1ncnc2c1nnn2C1OC(CO)C(O)C1O (stereo unspecified)
inhibition [1]: 82.7% (active) | inhibition [2]: 81.1% (active) | inhibition [3]: 29.6% | inhibition [4]: 81% (active) | inhibition [5]: 91.3% (active) | inhibition [6]: 105% (active) | inhibition [7]: 93.5% (active) | inhibition [8]: 88.8% (active)

C[n+]1c(-c2ccccc2)cc2c(=Cc3ccccc3)c3ccccc3n21
inhibition [1]: 39.3% | inhibition [2]: 70.3% (active) | inhibition [3]: 27.9% | inhibition [4]: 63.3% (active) | inhibition [5]: 54.9% (active) | inhibition [6]: 98.1% (active) | inhibition [7]: 87.2% (active) | inhibition [8]: 84.3% (active)
